# The source made the active and inactive calls. Unless noted, the rule behind the calls is not given here.
# Key:
# [1] = resazurin metabolic signal in HepG2 cells – cell-based, resazurin fluorescence, 24 h, PK04 Diversity Set, profiling panel (AID 1172); details: HepG2 viability, higher = more signal
# [2] = budding yeast growth changes without added modifier – OD600, strain BY4716, 24 h, basal condition, primary screen (AID 1173); details: S. cerevisiae BY4716 growth, OD600, 24 h; higher = more signal, called active from +8 up or from −8 down
# [3] = viability profiling in MM1S myeloma cells – cell-based, resazurin fluorescence, basal, 24 h, PK04 Diversity Set, profiling panel (AID 1174); details: higher = more signal, called active from +8 up or from −8 down;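 note: MM1S multiple myeloma cell line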
# [4] = target: Dihydroorotate dehydrogenase (quinone), mitochondrial (Plasmodium falciparum (isolate 3D7)) (UniProt Q08210); assay: inhibition of P. falciparum DHODH – biochemical, C-terminal His tag, absorbance 600 nm, primary screen (AID 1175); details: PfDHODH enzyme, DCIP absorbance 600 nm; higher = more signal, called active from +8 up or from −8 down;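 note: recombinant parasite enzyme with a five histidine tag at its C terminus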
# Sequence of Dihydroorotate dehydrogenase (quinone), mitochondrial (Plasmodium falciparum (isolate 3D7)) (Q08210 whole entry, looked up): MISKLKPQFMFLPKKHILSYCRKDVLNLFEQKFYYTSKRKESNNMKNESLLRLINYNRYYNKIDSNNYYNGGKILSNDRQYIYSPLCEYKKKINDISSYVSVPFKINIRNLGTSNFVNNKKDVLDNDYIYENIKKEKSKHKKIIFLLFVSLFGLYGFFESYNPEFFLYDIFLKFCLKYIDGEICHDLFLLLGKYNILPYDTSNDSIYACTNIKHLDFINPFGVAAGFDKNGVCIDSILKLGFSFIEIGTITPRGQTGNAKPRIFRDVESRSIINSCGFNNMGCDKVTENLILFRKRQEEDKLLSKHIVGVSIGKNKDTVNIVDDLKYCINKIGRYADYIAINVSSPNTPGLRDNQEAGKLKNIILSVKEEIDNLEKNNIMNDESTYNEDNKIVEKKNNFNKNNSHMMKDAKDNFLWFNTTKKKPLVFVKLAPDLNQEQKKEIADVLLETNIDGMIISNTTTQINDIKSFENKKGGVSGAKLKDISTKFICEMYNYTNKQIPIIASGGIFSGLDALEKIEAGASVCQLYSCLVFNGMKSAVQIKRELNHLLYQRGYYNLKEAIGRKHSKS
# [5] = inhibition of PAO1 biofilm formation – strain PAO1, LB-PBS medium, absorbance 600 nm, primary screen (AID 1176); details: P. aeruginosa PAO1 growth/biofilm, A600, 12 h; higher = more signal
# [6] = growth modulation of vineyard yeast isolate – strain RM11-1a, OD600, basal, 24 h, primary screen (AID 1177);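 note: cultures grown under basal conditions with no added stressor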; details: S. cerevisiae RM11-1a growth, OD600, 24 h; higher = more signal, called active from +8 up or from −8 down
# [7] = growth of efflux-deficient E. coli DRC39 – strain DRC39, OD650, 24 h, E. coli filamentation inducers, primary screen (AID 1178);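 note: growth measured as culture turbidity by optical density at 650 nm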; details: E. coli DRC39 acrAB, higher = more signal, called active from +8 up or from −8 down
# [8] = growth of efflux-deficient E. coli DRC39 – strain DRC39, OD650, 48 h, E. coli filamentation inducers, primary screen (AID 1179);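 note: screen aims at cell division blockers that make cells filament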; details: E. coli DRC39 delta-acrAB growth, higher = more signal, called active from +8 up or from −8 down
# [9] = viability profiling in RPMI8226 myeloma cells – cell-based, resazurin fluorescence, basal, 24 h, PK04 Diversity Set, profiling panel (AID 1180); details: higher = more signal;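 note: RPMI8826 multiple myeloma cell line at 5000 cells per well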
# [10] = target: E3 ubiquitin-protein ligase XIAP (Homo sapiens) (UniProt P98170); assay: small molecules binding XIAP protein – biophysical, small-molecule microarray, fluorescence 635 nm, primary screen (AID 1181); details: higher = more signal;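 note: score merges 667 nm emission and signal to noise over triplicate slides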
# Sequence of E3 ubiquitin-protein ligase XIAP (Homo sapiens) (P98170 whole entry, looked up, the tested form may be a part): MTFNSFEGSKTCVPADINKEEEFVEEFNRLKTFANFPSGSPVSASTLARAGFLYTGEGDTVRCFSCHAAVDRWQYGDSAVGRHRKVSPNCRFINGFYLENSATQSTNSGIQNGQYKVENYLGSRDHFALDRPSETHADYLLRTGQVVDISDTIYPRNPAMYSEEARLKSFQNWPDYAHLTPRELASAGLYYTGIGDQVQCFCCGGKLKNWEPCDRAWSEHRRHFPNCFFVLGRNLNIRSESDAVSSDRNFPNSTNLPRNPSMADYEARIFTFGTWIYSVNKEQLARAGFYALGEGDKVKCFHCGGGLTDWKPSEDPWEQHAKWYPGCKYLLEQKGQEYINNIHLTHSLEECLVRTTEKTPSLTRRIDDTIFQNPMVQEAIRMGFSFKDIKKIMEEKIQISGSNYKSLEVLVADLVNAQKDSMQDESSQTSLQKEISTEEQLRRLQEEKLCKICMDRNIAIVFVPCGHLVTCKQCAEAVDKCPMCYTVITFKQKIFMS
# [11] = system: XIP peptide (Xip251-270) binding; assay: XIP fragment 251-270 binding compounds – biochemical, small-molecule microarray, fluorescence 635/667 nm, 0.1 µg/mL protein, primary screen (AID 1182); details: fluorescent protein binding, 635 nm, higher = more signal, called active from +8 up or from −8 down
# XIP peptide (Xip251-270) = assay: compounds binding XIP fragment 251-270 – biochemical, small-molecule microarray, fluorescence 635/667 nm, 0.5 µg/mL protein, primary screen (AID 1183); details: fluorescence 635 nm, higher = more signal
# [12] = blood-stage malaria parasite viability loss – strain 3D7, DAPI fluorescence, 100 nL, primary screen (AID 1184);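 note: parasites grown inside human red blood cells in medium with human serum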; details: P. falciparum 3D7 growth, 3 d, higher = more signal
# [13] = target: Homeobox protein Hox-A13 (Mus musculus) (UniProt Q62424); assay: disruptors of Hoxa13 oligonucleotide interaction – biochemical, fluorescence polarization, labeled oligonucleotide, primary screen (AID 1185); details: Hoxa13:DNA binding, 15 min, higher = more signal, called active from +8 up or from −8 down
# Sequence of Homeobox protein Hox-A13 (Mus musculus) (Q62424 whole entry, looked up): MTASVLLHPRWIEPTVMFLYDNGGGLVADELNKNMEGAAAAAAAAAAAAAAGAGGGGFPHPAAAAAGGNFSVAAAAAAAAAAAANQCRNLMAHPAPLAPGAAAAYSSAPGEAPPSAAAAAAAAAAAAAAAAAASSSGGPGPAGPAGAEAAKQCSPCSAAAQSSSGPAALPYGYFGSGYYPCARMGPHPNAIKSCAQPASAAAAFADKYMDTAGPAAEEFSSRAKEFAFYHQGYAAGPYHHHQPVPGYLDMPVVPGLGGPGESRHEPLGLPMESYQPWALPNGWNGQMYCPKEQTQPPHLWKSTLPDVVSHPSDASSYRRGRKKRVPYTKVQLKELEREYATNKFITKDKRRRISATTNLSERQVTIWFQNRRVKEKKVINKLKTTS
# [14] = blockers of DNA damage checkpoint Chk1 activation – imaging, HeLa, hydroxyurea, phospho-Chk1 antibody, percent positive cells, primary screen (AID 1186); details: hydroxyurea-induced phospho-Chk1 immunofluorescence imaging, higher = more signal
# [15] = blockers of DNA damage checkpoint Chk1 activation – imaging, HeLa, hydroxyurea, phospho-Chk1 nuclear intensity, primary screen (AID 1187); details: hydroxyurea-induced phospho-Chk1 immunofluorescence imaging, higher = more signal
smiles,measurement,setting,value
C=CC[C@@]12N=C(c3ccc(OCCCO)cc3)O[C@@H]1c1ccccc1N(Cc1ccccc1)C2=O,z-score,[1],0.157
same,z-score,[2],-0.848 (inactive)
same,z-score,[3],-2.58 (inactive)
same,composite z-score,[4],-0.162 (inactive)
same,z-score,[5],0.469 (inactive)
same,z-score,[6],0.632 (inactive)
same,z-score,[7],1.48 (inactive)
same,z-score,[8],0.666 (inactive)
same,z-score,[9],-2.37
same,composite z-score,[10],0.322
same,composite z-score,[11],0.799 (inactive)
same,composite z-score,XIP peptide (Xip251-270),0.797
same,z-score,[12],-2.42
same,z-score,[13],-2.23 (inactive)
same,z-score,[14],0.0198 (inactive)
same,z-score,[15],0.552 (inactive)
COC(=O)C1(CC(C)C)C=C2C(=C(C(C)C)C(=O)C2C)CN1 (stereo not given),z-score,[1],-0.947
same,z-score,[2],1.46 (inactive)
same,z-score,[3],-1.56 (inactive)
same,composite z-score,[4],-1.18 (inactive)
same,z-score,[5],0.399 (inactive)
same,z-score,[6],0.271 (inactive)
same,z-score,[7],-0.592 (inactive)
same,z-score,[8],-0.113 (inactive)
same,z-score,[9],-1.97
same,composite z-score,[10],0.732
same,composite z-score,[11],-0.418 (inactive)
same,composite z-score,XIP peptide (Xip251-270),0.172
same,z-score,[12],1.24
same,z-score,[13],-6.06 (inactive)
same,z-score,[14],0.677 (inactive)
same,z-score,[15],0.675 (inactive)
COc1cc(OC)c(C(O)C2C=CC3C(=O)N(c4ccccc4)C(=O)C3N2Nc2ccccc2F)cc1Br (stereo not given),z-score,[1],-0.384
same,z-score,[2],-1.22 (inactive)
same,z-score,[3],-0.898 (inactive)
same,composite z-score,[4],-0.92 (inactive)
same,z-score,[5],1.32 (inactive)
same,z-score,[6],0.298 (inactive)
same,z-score,[7],-0.529 (inactive)
same,z-score,[8],-0.595 (inactive)
same,z-score,[9],-2.08
same,composite z-score,[10],0.0245
same,composite z-score,[11],0.166 (inactive)
same,composite z-score,XIP peptide (Xip251-270),0.758
same,z-score,[12],1.74
same,z-score,[13],-1.47 (inactive)
same,z-score,[14],0.195 (inactive)
same,z-score,[15],-0.0782 (inactive)
CN(C)CCCNC(=O)[C@@]1(Cc2ccccc2I)c2ccccc2C(=O)N(Cc2ccccc2)[C@H]1c1ccc(CO)cc1,z-score,[1],-3.78
same,z-score,[2],-3.24 (inactive)
same,z-score,[3],-0.892 (inactive)
same,composite z-score,[4],-0.19 (inactive)
same,z-score,[5],0.292 (inactive)
same,z-score,[6],0.209 (inactive)
same,z-score,[7],0.0574 (inactive)
same,z-score,[8],0.252 (inactive)
same,z-score,[9],-1.89
same,composite z-score,[10],0.24
same,composite z-score,[11],0.869 (inactive)
same,composite z-score,XIP peptide (Xip251-270),0.828
same,z-score,[12],-2.21
same,z-score,[13],-0.783 (inactive)
same,z-score,[14],0.22 (inactive)
same,z-score,[15],0.276 (inactive)
COCCOC(=O)N1C(=O)[C@@]2(c3cc(C#CCCO)ccc31)[C@H](c1ccccc1OCCO)N1[C@H](c3ccccc3)[C@H](c3ccccc3)OC(=O)[C@H]1[C@@H]2C(=O)N1CCc2cc(OC)c(OC)cc2C1,z-score,[1],-0.321
same,z-score,[2],1.39 (inactive)
same,z-score,[3],0.248 (inactive)
same,composite z-score,[4],0.725 (inactive)
same,z-score,[5],1.26 (inactive)
same,z-score,[6],2 (inactive)
same,z-score,[7],0.0965 (inactive)
same,z-score,[8],0.963 (inactive)
same,z-score,[9],1.19
same,composite z-score,[10],0.132
same,composite z-score,[11],0.291 (inactive)
same,composite z-score,XIP peptide (Xip251-270),0.816
same,z-score,[12],-1.75
same,z-score,[13],0.0237 (inactive)
same,z-score,[14],-0.156 (inactive)
same,z-score,[15],0.0652 (inactive)
C=CCC(OC(C)=O)[C@@H]1[C@@H](N(Cc2ccc(-c3cccc(C(F)(F)F)c3)o2)C(=O)Cc2ccc(F)cc2)c2cc(OCCCO)ccc2N1C(=O)c1ccc2ccccc2n1 (stereo not given in full),z-score,[1],0.286
same,z-score,[2],0.441 (inactive)
same,z-score,[3],0.229 (inactive)
same,composite z-score,[4],-0.235 (inactive)
same,z-score,[5],0.927 (inactive)
same,z-score,[6],-0.116 (inactive)
same,z-score,[7],-0.36 (inactive)
same,z-score,[8],-0.15 (inactive)
same,z-score,[9],-0.128
same,composite z-score,[10],0.0454
same,composite z-score,[11],-0.384 (inactive)
same,composite z-score,XIP peptide (Xip251-270),-0.904
same,z-score,[12],0.587
same,z-score,[13],-2.08 (inactive)
same,z-score,[14],0.918 (inactive)
same,z-score,[15],0.64 (inactive)
C/C=C/CN(C(=O)C#Cc1ccccc1)[C@H](CO[Si](C)(C)C(C)(C)C)c1ccccc1,z-score,[1],0.704
same,z-score,[2],-0.161 (inactive)
same,z-score,[3],1.79 (inactive)
same,composite z-score,[4],-3.11 (inactive)
same,z-score,[5],-0.966 (inactive)
same,z-score,[6],-0.36 (inactive)
same,z-score,[7],2 (inactive)
same,z-score,[8],0.846 (inactive)
same,z-score,[9],3.51
same,composite z-score,[10],-0.193
same,composite z-score,[11],-0.617 (inactive)
same,composite z-score,XIP peptide (Xip251-270),-0.109
same,z-score,[12],-2.04
same,z-score,[13],1.99 (inactive)
same,z-score,[14],-0.288 (inactive)
same,z-score,[15],-0.0994 (inactive)
O=C(NCC(F)(F)F)[C@@H]1c2ccccc2C(=O)N(CC23CC4CC(CC(C4)C2)C3)[C@H]1c1ccc(CO)cc1,z-score,[1],0.26
same,z-score,[2],-2.11 (inactive)
same,z-score,[3],-1.04 (inactive)
same,composite z-score,[4],-2.32 (inactive)
same,z-score,[5],1.43 (inactive)
same,z-score,[6],-2.97 (inactive)
same,z-score,[7],1.05 (inactive)
same,z-score,[8],0.823 (inactive)
same,z-score,[9],0.582
same,composite z-score,[10],0.341
same,composite z-score,[11],0.35 (inactive)
same,composite z-score,XIP peptide (Xip251-270),0.586
same,z-score,[12],-2.24
same,z-score,[13],-4.02 (inactive)
same,z-score,[14],-0.254 (inactive)
same,z-score,[15],-0.371 (inactive)
CCCCC=C[C@@H](NC(=O)c1ccc(C(F)(F)F)cc1)c1ccccc1,z-score,[1],1.64
same,z-score,[2],-0.118 (inactive)
same,z-score,[3],0.423 (inactive)
same,composite z-score,[4],-0.101 (inactive)
same,z-score,[5],-0.222 (inactive)
same,z-score,[6],0.562 (inactive)
same,z-score,[7],-0.244 (inactive)
same,z-score,[8],0.291 (inactive)
same,z-score,[9],1.1
same,composite z-score,[10],0.0699
same,composite z-score,[11],0.0581 (inactive)
same,composite z-score,XIP peptide (Xip251-270),-0.11
same,z-score,[12],0.185
same,z-score,[13],-3.7 (inactive)
same,z-score,[14],-0.587 (inactive)
same,z-score,[15],-1.16 (inactive)
O=C1C2C=CC(C(O)c3cccs3)N(Nc3ccccc3)C2C(=O)N1c1ccccc1 (stereo not given),z-score,[1],-1.51
same,z-score,[2],-3.05 (inactive)
same,z-score,[3],-0.334 (inactive)
same,composite z-score,[4],-0.116 (inactive)
same,z-score,[5],1.06 (inactive)
same,z-score,[6],-0.272 (inactive)
same,z-score,[7],0.0187 (inactive)
same,z-score,[8],-0.952 (inactive)
same,z-score,[9],-0.717
same,composite z-score,[10],0.0537
same,composite z-score,[11],0.308 (inactive)
same,composite z-score,XIP peptide (Xip251-270),0.171
same,z-score,[12],-0.459
same,z-score,[13],-2.56 (inactive)
same,z-score,[14],-0.719 (inactive)
same,z-score,[15],-0.649 (inactive)
